The values below come from ChEMBL document CHEMBL2218924, “A broad activity screen in support of a chemogenomic map for kinase signalling research and drug discovery” (Biochem J, 2013).

Assay [1] has as its target T1, Ephrin type-B receptor 2 (Homo sapiens) (UniProt P29323).
T1 sequence (whole entry): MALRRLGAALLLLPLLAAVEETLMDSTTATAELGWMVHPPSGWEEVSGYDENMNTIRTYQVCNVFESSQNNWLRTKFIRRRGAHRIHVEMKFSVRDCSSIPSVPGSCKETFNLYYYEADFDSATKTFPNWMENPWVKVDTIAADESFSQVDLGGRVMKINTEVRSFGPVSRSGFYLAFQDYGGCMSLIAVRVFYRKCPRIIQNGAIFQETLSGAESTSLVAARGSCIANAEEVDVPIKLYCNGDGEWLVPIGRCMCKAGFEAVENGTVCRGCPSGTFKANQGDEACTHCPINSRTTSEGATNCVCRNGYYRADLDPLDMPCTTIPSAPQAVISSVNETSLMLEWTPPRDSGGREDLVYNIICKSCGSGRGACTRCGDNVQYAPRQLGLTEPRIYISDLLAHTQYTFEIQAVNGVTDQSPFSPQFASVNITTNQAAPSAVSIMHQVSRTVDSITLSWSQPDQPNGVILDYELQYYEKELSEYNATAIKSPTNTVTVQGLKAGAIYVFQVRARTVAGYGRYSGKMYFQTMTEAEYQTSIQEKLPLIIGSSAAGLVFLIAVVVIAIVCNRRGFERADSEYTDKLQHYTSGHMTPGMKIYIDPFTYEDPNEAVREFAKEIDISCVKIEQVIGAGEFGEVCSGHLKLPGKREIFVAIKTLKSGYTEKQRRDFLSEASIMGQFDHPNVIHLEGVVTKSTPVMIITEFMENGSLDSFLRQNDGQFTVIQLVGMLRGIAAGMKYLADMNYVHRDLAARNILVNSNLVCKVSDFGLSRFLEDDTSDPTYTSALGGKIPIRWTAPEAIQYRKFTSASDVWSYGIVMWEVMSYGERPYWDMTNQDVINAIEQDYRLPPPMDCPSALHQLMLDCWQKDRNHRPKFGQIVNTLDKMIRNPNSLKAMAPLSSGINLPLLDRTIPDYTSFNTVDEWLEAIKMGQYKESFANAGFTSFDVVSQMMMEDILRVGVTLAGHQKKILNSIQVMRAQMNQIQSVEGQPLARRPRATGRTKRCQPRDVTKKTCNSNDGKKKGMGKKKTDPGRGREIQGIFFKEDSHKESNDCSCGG
As to conditions: at 1 µM; call rule not given here.

The target of assay [2] is T1, Ephrin type-B receptor 2 (Homo sapiens). Conditions: at 10 µM.
The target in assay [3] is T2, Ephrin type-B receptor 3 (Homo sapiens) (UniProt P54753).
T2 sequence (whole entry): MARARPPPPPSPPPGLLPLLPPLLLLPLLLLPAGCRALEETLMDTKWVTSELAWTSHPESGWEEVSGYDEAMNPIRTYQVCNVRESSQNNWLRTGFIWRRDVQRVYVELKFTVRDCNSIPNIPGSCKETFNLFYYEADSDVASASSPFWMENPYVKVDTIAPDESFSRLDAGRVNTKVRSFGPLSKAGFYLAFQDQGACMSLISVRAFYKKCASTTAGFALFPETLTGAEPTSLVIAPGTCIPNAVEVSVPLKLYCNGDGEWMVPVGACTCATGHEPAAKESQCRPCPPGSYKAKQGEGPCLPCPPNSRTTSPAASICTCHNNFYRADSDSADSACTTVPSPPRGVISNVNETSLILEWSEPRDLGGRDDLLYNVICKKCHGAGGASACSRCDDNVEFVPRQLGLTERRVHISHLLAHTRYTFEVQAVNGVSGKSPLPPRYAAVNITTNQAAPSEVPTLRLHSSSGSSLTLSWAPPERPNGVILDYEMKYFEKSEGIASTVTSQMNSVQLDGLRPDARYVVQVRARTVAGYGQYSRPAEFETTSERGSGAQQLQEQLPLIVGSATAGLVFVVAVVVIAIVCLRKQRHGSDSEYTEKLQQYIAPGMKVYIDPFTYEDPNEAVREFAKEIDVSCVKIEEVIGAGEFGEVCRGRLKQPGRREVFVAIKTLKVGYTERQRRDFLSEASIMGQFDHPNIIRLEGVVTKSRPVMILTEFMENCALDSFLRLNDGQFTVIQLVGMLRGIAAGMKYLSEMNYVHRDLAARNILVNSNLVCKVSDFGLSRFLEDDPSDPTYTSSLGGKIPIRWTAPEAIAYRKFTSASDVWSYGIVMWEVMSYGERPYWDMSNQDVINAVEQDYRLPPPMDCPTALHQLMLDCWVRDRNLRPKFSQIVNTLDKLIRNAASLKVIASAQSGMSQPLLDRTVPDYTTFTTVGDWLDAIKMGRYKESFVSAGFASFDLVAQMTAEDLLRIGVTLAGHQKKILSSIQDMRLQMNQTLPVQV
As to conditions: at 1 µM.

Assay [4] deals with T2, Ephrin type-B receptor 3 (Homo sapiens). As to conditions: at 10 µM.
Assay [5] concerns the target T3, Ephrin type-B receptor 4 (Homo sapiens) (UniProt P54760).
T3 sequence (whole entry): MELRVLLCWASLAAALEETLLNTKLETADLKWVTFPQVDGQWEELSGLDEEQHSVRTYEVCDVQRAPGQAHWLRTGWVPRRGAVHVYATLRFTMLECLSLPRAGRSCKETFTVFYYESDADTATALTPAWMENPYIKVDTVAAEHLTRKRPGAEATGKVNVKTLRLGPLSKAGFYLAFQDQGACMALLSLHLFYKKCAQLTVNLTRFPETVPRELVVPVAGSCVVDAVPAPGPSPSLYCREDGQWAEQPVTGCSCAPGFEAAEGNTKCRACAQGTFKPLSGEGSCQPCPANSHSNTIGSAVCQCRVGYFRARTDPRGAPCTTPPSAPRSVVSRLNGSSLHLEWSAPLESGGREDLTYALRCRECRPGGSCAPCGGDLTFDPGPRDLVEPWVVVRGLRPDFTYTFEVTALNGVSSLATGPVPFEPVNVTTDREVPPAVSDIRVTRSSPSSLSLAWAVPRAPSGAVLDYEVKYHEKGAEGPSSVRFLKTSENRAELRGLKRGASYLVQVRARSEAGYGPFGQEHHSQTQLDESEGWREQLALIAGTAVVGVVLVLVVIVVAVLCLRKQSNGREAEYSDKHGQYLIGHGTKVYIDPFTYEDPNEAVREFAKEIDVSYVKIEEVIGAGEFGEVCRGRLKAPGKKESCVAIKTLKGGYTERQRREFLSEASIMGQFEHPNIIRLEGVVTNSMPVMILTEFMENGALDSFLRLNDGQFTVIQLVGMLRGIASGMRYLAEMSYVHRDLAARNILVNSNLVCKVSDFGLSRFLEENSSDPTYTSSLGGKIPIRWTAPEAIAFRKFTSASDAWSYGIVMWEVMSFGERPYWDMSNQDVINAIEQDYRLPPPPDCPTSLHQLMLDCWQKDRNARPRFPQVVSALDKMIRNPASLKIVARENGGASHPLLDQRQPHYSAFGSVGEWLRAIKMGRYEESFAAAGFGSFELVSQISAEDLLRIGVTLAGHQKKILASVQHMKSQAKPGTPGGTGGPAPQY
Conditions: at 1 µM.

Assay [6] has as its target T3, Ephrin type-B receptor 4 (Homo sapiens). Conditions: at 10 µM.
Assay [7] has as its target Receptor tyrosine-protein kinase erbB-4 (Homo sapiens) (UniProt Q15303). As to conditions: at 1 µM.
Assay [8] has the same target. Conditions: at 10 µM.
Assay [9] has as its target Focal adhesion kinase 1 (Homo sapiens) (UniProt Q05397). As to conditions: at 1 µM.

Each structure is given as a SMILES string.

Sequence of Receptor tyrosine-protein kinase erbB-4 (Homo sapiens) (Q15303 whole entry): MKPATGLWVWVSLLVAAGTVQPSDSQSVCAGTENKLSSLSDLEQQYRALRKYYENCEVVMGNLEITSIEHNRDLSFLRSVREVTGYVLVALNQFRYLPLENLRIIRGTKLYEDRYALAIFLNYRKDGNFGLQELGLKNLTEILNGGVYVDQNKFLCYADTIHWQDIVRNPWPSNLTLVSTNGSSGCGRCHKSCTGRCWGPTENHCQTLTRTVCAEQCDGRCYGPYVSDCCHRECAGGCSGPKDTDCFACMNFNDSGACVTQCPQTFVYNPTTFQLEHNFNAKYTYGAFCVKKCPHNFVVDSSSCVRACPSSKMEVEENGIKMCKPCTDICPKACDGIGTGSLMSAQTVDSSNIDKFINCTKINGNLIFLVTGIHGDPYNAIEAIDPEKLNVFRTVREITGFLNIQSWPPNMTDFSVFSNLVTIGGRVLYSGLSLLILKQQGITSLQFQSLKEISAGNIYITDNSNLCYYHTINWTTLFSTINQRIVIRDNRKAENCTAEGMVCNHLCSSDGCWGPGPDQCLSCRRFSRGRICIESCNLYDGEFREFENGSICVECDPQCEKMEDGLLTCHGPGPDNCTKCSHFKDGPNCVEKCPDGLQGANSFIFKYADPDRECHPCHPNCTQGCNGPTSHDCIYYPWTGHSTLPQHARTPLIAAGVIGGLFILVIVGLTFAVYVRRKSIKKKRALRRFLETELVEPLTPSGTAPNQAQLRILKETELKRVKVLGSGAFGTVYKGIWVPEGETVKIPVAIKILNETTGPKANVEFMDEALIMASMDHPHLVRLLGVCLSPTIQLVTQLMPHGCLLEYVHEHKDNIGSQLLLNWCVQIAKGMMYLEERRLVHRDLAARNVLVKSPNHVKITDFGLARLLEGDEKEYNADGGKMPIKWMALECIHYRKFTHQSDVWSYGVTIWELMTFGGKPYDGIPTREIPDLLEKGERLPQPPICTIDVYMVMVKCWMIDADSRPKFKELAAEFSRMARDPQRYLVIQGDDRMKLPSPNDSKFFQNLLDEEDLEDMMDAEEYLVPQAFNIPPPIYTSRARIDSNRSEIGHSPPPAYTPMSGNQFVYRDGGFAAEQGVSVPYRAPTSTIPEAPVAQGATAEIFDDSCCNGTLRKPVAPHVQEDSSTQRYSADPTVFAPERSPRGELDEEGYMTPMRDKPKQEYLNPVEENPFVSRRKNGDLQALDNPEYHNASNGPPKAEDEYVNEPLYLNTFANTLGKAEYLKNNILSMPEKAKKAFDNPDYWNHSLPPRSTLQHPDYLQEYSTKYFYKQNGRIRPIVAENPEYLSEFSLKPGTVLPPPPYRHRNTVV
Sequence of Focal adhesion kinase 1 (Homo sapiens) (Q05397 2-1052 limits assumed): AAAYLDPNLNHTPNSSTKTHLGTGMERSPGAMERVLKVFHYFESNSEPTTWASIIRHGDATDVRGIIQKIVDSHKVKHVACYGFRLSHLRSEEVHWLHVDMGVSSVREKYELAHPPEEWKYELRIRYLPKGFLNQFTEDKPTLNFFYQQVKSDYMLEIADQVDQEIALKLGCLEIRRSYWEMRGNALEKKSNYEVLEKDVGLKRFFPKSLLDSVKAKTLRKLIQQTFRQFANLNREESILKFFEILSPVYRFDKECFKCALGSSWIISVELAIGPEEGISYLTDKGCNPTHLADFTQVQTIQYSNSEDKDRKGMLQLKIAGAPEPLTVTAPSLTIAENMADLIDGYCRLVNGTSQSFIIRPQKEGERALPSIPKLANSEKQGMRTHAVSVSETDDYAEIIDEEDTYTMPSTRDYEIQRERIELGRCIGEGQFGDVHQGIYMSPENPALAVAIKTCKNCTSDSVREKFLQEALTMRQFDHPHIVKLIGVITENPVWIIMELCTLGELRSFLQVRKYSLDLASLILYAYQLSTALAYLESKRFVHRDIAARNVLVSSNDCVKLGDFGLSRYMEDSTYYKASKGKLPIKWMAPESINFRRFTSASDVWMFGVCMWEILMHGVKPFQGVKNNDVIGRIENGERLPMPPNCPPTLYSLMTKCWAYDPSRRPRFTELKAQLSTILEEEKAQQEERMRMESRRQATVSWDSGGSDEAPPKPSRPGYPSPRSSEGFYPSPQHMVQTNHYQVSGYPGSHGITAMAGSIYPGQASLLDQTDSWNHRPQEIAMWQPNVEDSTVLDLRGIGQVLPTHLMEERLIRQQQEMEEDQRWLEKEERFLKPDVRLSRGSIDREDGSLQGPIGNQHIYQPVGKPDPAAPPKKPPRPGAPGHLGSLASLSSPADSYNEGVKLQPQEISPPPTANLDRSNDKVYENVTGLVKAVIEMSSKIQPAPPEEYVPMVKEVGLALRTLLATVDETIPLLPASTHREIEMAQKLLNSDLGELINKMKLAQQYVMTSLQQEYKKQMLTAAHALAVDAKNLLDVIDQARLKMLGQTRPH

The term residual activity denotes the signal under treatment as a percentage of the control signal. Turning to `CN(C)CCCn1cc(C2=C(c3c[nH]c4ccccc34)C(=O)NC2=O)c2ccccc21`, the residual activity in assay [1] was 119%; in assay [2], 113%; in [3], 108% (inactive); in [4], 110%; in [5], 124%; in assay [6], 118%. For the same compound, the results for the residual activity in [7], in [8] and in assay [9] were 113%, 86% and 133%, respectively.
